Measurements from the supplement of paper PMC6555819.

Assays:
Test in all cases: PBM binding z-score (relative to random genomic background probes); higher = stronger binding; sequences stand for … in GC…GCGATTGACAGCGTAGAATGAAGG
[1] = tested on: PPARg:RXRa DBDmut IVT, anti-RXR (DBD mutation: RXRa K156A/R161A, NR concentration 270 nM, RXRa partner concentration 90 nM)
Procedure, shortened: (§1)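 Custom Agilent 4×180K protein-binding microarrays carried double-stranded probes. Their 34-nt variable regions held direct-repeat seeds, single-nucleotide variants, half-site ablations and random human genomic background sequences. Arrays were incubated 1 h with ligand-free nuclear receptor dimers in PBS pH 7.4, 2% milk, 0.02% Triton X-100, 1 mM DTT, 0.2 mg/mL BSA and 0.4 mg/ml salmon testes DNA. Antibodies against each partner (one per run) detected binding, and scanned fluorescence was regression-normalized. Binding z-scores use random background probes as reference.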

[2] = tested on: PPARg:RXRa IVT, anti-PPARg (NR concentration 270 nM, RXRa partner concentration 90 nM)
Procedure, shortened: as §1

[3] = tested on: PPARg DBDmut:RXRa IVT, anti-PPARg (DBD mutation: PPARg1 K132A/R137A, NR concentration 270 nM, RXRa partner concentration 90 nM)
Procedure, shortened: as §1

[4] = tested on: PPARg DBDmut IVT, anti-PPARg (DBD mutation: PPARg1 K132A/R137A, NR concentration 270 nM)
Procedure, shortened: as §1

[5] = tested on: PPARg homodimer (NR concentration 180 nM)
Procedure, shortened: as §1

[6] = tested on: PXR:RXRa (NR concentration 270 nM, RXRa partner concentration 90 nM)
Procedure, shortened: as §1

[7] = tested on: PXR homodimer (NR concentration 270 nM)
Procedure, shortened: as §1

[8] = tested on: RARa:RXR (NR concentration 270 nM, RXRa partner concentration 90 nM)
Procedure, shortened: as §1

[9] = tested on: RARa homodimer (NR concentration 270 nM)
Procedure, shortened: as §1

[10] = tested on: RARb:RXRa (NR concentration 270 nM, RXRa partner concentration 90 nM)
Procedure, shortened: as §1

[11] = tested on: RARb homodimer (NR concentration 270 nM)
Procedure, shortened: as §1

[12] = tested on: RARg:RXRa (NR concentration 270 nM, RXRa partner concentration 90 nM)
Procedure, shortened: as §1

[13] = tested on: RARg homodimer (NR concentration 270 nM)
Procedure, shortened: as §1

[14] = tested on: RXRa DBDmut IVT, anti-RXR (DBD mutation: RXRa K156A/R161A, NR concentration 90 nM)
Procedure, shortened: as §1

[15] = tested on: RXRa homodimer (NR concentration 180 nM)
Procedure, shortened: as §1

[16] = tested on: THRa:RXRa (NR concentration 90 nM, RXRa partner concentration 90 nM)
Procedure, shortened: as §1

[17] = tested on: THRa homodimer (NR concentration 90 nM)
Procedure, shortened: as §1

[18] = tested on: VDR homodimer (NR concentration 270 nM)
Procedure, shortened: as §1

Row | Sequence | PBM binding z-score [1] | PBM binding z-score [2] | PBM binding z-score [3] | PBM binding z-score [4] | PBM binding z-score [5] | PBM binding z-score [6] | PBM binding z-score [7] | PBM binding z-score [8] | PBM binding z-score [9] | PBM binding z-score [10] | PBM binding z-score [11] | PBM binding z-score [12] | PBM binding z-score [13] | PBM binding z-score [14] | PBM binding z-score [15] | PBM binding z-score [16] | PBM binding z-score [17] | PBM binding z-score [18]
1 | GGAACGCGGGCATTCGAGTTGATAGCATGGCGAT | -0.393 | -0.666 | -1.41 | -1.44 | -1.1 | -0.103 | -0.449 | -0.652 | -1.13 | -0.209 | -0.894 | -0.144 | -0.0858 | 0.211 | -0.381 | 0.468 | -1.25 | 0.00818
2 | TAACCTAGGTCAGATCGGGCCAGTATACGCTATA | 1.82 | 3.4 | 0.884 | -0.00517 | 1.09 | 1.54 | -0.137 | 1.38 | -0.0765 | 3.32 | 2.52 | 3.36 | 3.68 | 0.17 | 1.94 | 4.19 | 0.384 | 0.367
3 | CATACTAGGTCAAGAGGTCAAAGTCCGCTTCCCG | 7.37 | 7.69 | 4.46 | 2.98 | 5.59 | 6.4 | 2.53 | 7.53 | 3.07 | 5.67 | 5.69 | 8.1 | 7.68 | 3.2 | 8.08 | 4.5 | 2.62 | 4.64
4 | ACTATTAGTTGACTTAGGGCAAACGATACGACGC | 0.0351 | 0.568 | 1.39 | 1.52 | 0.392 | 0.274 | 0.0698 | 0.533 | 0.0866 | 0.712 | 0.722 | 0.773 | 1.08 | 0.703 | 0.56 | 1.24 | 0.149 | -0.123
5 | CTCGAAAGGTCGGTTGAGGTGAATATACGGATAA | -0.113 | 1.11 | 0.319 | 0.349 | 0.741 | 3.62 | 0.148 | 2.94 | 0.256 | 3.27 | 2.32 | 2.98 | 2.77 | 0.545 | 2.5 | 5.06 | 1.58 | 0.52
6 | CTCGAAAGGTGGGTTGAGGTGAGTATACGGATAA | 0.207 | 0.842 | 0.168 | 0.0199 | 0.652 | 1.01 | 0.754 | 1.22 | 0.749 | 0.866 | 1.3 | 0.297 | 0.548 | -0.0446 | 0.396 | 4.18 | 1.75 | 0.756
7 | CAAACTAGGTCACGAAAGGTCAGAGTCGAATGAC | 8.85 | 9.13 | 3.21 | 1.91 | 7.35 | 6.33 | 1.71 | 6.97 | 5.45 | 5.39 | 5.65 | 7.33 | 7.81 | 2.37 | 7.38 | 4.84 | 2.26 | 2.55
8 | GGAACGAGGGCATTCGAGATGATAGCATGGCGAT | 2.56 | 2.34 | -0.145 | -0.476 | -0.199 | 0.623 | 0.0214 | 0.232 | -0.236 | 1.72 | 0.609 | 1.13 | 1.65 | 3.05 | 1.02 | 1.44 | -0.487 | 2.01
9 | CGTCCAAGGTCAAGGTCAGGGAAAGAGACTCGAA | 4.11 | 5.09 | 0.821 | -0.224 | 4.18 | 5.28 | 1.82 | 5.45 | 2.88 | 5.72 | 5.45 | 7.09 | 7.87 | 3.81 | 7.17 | 4.53 | 3.82 | 3.37
10 | GGAACGAGGACAAAGTTGATAGCATCTGTCGACG | 1.35 | 1.44 | -0.283 | -0.95 | -0.0718 | -0.043 | -0.312 | 0.0802 | 0.0714 | 0.942 | 0.33 | 0.769 | 1.2 | 1.23 | 0.361 | 2.36 | 0.861 | 0.141
11 | AGAACGAGGTTATACGTAGATCAGGGAAGAAAGT | 2.22 | 1.34 | 0.863 | 0.661 | 0.41 | 0.761 | 0.521 | 1.27 | 0.483 | 1.27 | 0.438 | 1.69 | 1.07 | 1.54 | 2.02 | 1.41 | 0.179 | 0.807
12 | AGTCAAATTTCAGGACGAGGTAACGTAAAGCACG | -0.406 | 0.239 | 0.677 | 0.285 | 0.523 | -0.111 | 0.169 | 0.428 | 0.17 | 0.269 | 0.179 | 0.276 | 0.438 | -0.237 | 0.24 | 2.29 | 1.82 | 0.197
13 | AGTCAAAGTTCACTAGGTATCGTAAGATTCAGCT | 1.2 | 3.6 | 1.14 | 1.1 | 2.46 | 4.04 | 3.44 | 2.8 | 1.06 | 4.7 | 3.71 | 4.66 | 5.74 | 4.28 | 3.72 | 1.51 | -0.258 | 4.12
14 | ATCGAAAGGTCGAAGGTGATTATACCCACCCGAA | 0.155 | 2 | 1.25 | 0.935 | 1.86 | 2.89 | 0.393 | 4.03 | 0.957 | 3.5 | 2.14 | 4.11 | 3.87 | 0.956 | 4.77 | 1.97 | 0.193 | 0.477
15 | TTGCCTAGGTCATGCGGGCCAGTATAGTGTCGGC | 1.47 | 2.82 | 0.433 | -0.575 | 0.753 | 1.39 | -0.692 | 2.31 | -0.448 | 3.82 | 2.96 | 3.93 | 4.33 | 0.791 | 2.76 | 3.08 | 0.807 | 0.421
